{"source": "paper PMC7819943", "about": "“Rice protein-binding microarrays: a tool to detect cis-acting elements near promoter regions in rice”", "note": "The full ranking holds about 35,000 sequences; the median of “fluorescence intensity (a.u.)” is about 10,000, and the highest 2% start at about 52,000. The sample as a whole holds a higher share of the highest values than the screen did.", "data": [{"biological_target": "T1, OsWOX13 (Oryza sativa, UniProt Q5QMM3 1-267)", "T1 sequence": "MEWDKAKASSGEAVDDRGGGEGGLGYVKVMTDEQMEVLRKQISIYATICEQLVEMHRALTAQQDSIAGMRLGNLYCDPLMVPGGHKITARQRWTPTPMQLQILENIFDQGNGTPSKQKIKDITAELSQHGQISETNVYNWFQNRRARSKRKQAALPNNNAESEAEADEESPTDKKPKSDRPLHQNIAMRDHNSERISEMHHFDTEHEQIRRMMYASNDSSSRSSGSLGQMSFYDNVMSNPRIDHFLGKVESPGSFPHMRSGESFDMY", "test": "protein-binding microarray (RPBM); PBS, 2% BSA, 51.3 ng/ul salmon testes DNA, 50 uM zinc acetate, 200 nM TF, 25 C, 1 h; high values mean tight binding", "conditions": "protein: recombinant; tags: N-terminal polyhistidine and DsRed monomer fusion (pET32a); label: CyDye5-dUTP incorporated in the synthesized complementary strand; 3' TTTTT single-stranded linker to array surface; dsDNA, one strand shown", "in_short": "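Binding signal is reported as fluorescence intensity per feature (arbitrary units) from an Axon 4000B scanner. Incubation used 200 nM of each Ni–NTA-purified, N-terminally polyhistidine- and DsRed-fused transcription factor from E. coli BL21-CodonPlus on a double-stranded custom Agilent array for 1 h at 25 °C, with 50 µM zinc acetate in the buffer, followed by washing.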", "values": [{"sequence": "TCGTTCTTCATGGTTGGGGCTGATTAGGTTGATGAGATAGCGGAGTCACCTAGTGCAG", "binding signal": "3850 fluorescence intensity (a.u.)"}, {"sequence": "CACCCAATCACAATCCAACCCACGCCATTGCAACCAAATTCGGAGTCACCTAGTGCAG", "binding signal": "4130 fluorescence intensity (a.u.)"}, {"sequence": "AAAAGGATATGATTTGAAATGGCATTAAAGTGAATAGGCCCGGAGTCACCTAGTGCAG", "binding signal": "4540 fluorescence intensity (a.u.)"}, {"sequence": "ACAAAGTAATTGATTTCTTGTGTGAGGCCTTGTTTAGATCCGGAGTCACCTAGTGCAG", "binding signal": "53400 fluorescence intensity (a.u.)"}, {"sequence": "TGCTTTGATTTTACGTCACATACACATGGTGATGCTTCAACGGAGTCACCTAGTGCAG", "binding signal": "6250 fluorescence intensity (a.u.)"}, {"sequence": "GATGATTGATTGGGTTGGTTGGAACGTGCGATGGAATGATCGGAGTCACCTAGTGCAG", "binding signal": "65400 fluorescence intensity (a.u.)"}, {"sequence": "CTTTAATTGGTGCTTGTTAAACCTCTTAGTGCTTGTTAAACGGAGTCACCTAGTGCAG", "binding signal": "29200 fluorescence intensity (a.u.)"}, {"sequence": "AAACATTAATTTGTTTTATAATATATTATAAATGACTATACGGAGTCACCTAGTGCAG", "binding signal": "15500 fluorescence intensity (a.u.)"}, {"sequence": "TACTATCAACTCTGTTAAAATTGAAGAATTTTGACTAAAACGGAGTCACCTAGTGCAG", "binding signal": "3310 fluorescence intensity (a.u.)"}, {"sequence": "GTTTAGGACCTTTGATTTGTTGGTGACAGAACCCAAGGCGCGGAGTCACCTAGTGCAG", "binding signal": "6360 fluorescence intensity (a.u.)"}, {"sequence": "TACACTAATTAATTAAGCATTAATCGTGGGAAGAGTAACGCGGAGTCACCTAGTGCAG", "binding signal": "47000 fluorescence intensity (a.u.)"}, {"sequence": "GTTGAACTTATTCCAATCAAGGATCACGCATTCACGTTCACGGAGTCACCTAGTGCAG", "binding signal": "14100 fluorescence intensity (a.u.)"}, {"sequence": "AAACTGATTCTTTGATTATTGACGTCTCATAGACCTACGTCGGAGTCACCTAGTGCAG", "binding signal": "31600 fluorescence intensity (a.u.)"}, {"sequence": "TGAATTACTCAATTGAATTGGTGTTATGTAATAAACTGCTCGGAGTCACCTAGTGCAG", "binding signal": "5970 fluorescence intensity (a.u.)"}, {"sequence": "ATCATGATTGCATGATTGATTGCACATTTGCATCATTTCCCGGAGTCACCTAGTGCAG", "binding signal": "63400 fluorescence intensity (a.u.)"}, {"sequence": "TGATTGTACGTATTCTGATTGATTGCTTATCGATATCTCACGGAGTCACCTAGTGCAG", "binding signal": "26100 fluorescence intensity (a.u.)"}, {"sequence": "GCTAATTAACTGTGATTGCAAGAAGGAAAACCATAGAAGGCGGAGTCACCTAGTGCAG", "binding signal": "53800 fluorescence intensity (a.u.)"}, {"sequence": "ATAATAGATTTGGTCAAAATTTATCGAAAACCGATCGAAACGGAGTCACCTAGTGCAG", "binding signal": "13200 fluorescence intensity (a.u.)"}, {"sequence": "AAGTGTTTGTAATTACTAAAATTTTGACATGAATTCAAATCGGAGTCACCTAGTGCAG", "binding signal": "8700 fluorescence intensity (a.u.)"}, {"sequence": "GTTAATTAGATCATGATAAAGATTAATGTATAGATCGAGGCGGAGTCACCTAGTGCAG", "binding signal": "62000 fluorescence intensity (a.u.)"}, {"sequence": "ATATATATATATATATATATATATATATTATCGCTAATAACGGAGTCACCTAGTGCAG", "binding signal": "31200 fluorescence intensity (a.u.)"}, {"sequence": "CAGGCTGCTTAATTACATATATCTAGATATATATATTATTCGGAGTCACCTAGTGCAG", "binding signal": "3870 fluorescence intensity (a.u.)"}, {"sequence": "GTTTGTTAATTATTCACTAATCTCTAGTACTATAGTTGTACGGAGTCACCTAGTGCAG", "binding signal": "17100 fluorescence intensity (a.u.)"}, {"sequence": "CATGATTTGACAATATGGTGATACAGTAAATATTTGCTAACGGAGTCACCTAGTGCAG", "binding signal": "40600 fluorescence intensity (a.u.)"}, {"sequence": "ATGTATTTGCTATTAAATTAATTATAGATGATTTAGAGCTCGGAGTCACCTAGTGCAG", "binding signal": "16300 fluorescence intensity (a.u.)"}, {"sequence": "CCCGTGGCTCGACTTGATGGCGTGGAGAATGGACGAGTACCGGAGTCACCTAGTGCAG", "binding signal": "6970 fluorescence intensity (a.u.)"}, {"sequence": "TGTGAAAATGGATAATTAAGGGATCCCAAAGACCCATAAGCGGAGTCACCTAGTGCAG", "binding signal": "10800 fluorescence intensity (a.u.)"}, {"sequence": "TGCCACTCAAGTACAATTATTCCCATTAATTCGCTCCATTCGGAGTCACCTAGTGCAG", "binding signal": "5600 fluorescence intensity (a.u.)"}, {"sequence": "ACTGATTTGTTTTATTGTTTTGATTTTAATCCTCTCAATTCGGAGTCACCTAGTGCAG", "binding signal": "38800 fluorescence intensity (a.u.)"}, {"sequence": "AGTTAATTAATTAGTCCATCCAAGGAAGGAGTATATGATTCGGAGTCACCTAGTGCAG", "binding signal": "55800 fluorescence intensity (a.u.)"}, {"sequence": "GATCTGATTGAGACATATCTGAAAATAATTTGCACGCAGACGGAGTCACCTAGTGCAG", "binding signal": "30600 fluorescence intensity (a.u.)"}, {"sequence": "AAAGTGACTGAATTTTAAGTCATCGGAAATTTACACGCTCCGGAGTCACCTAGTGCAG", "binding signal": "15400 fluorescence intensity (a.u.)"}, {"sequence": "AGACAATGATAGTGATAATTAACAAATTCAGTTTAAGATCCGGAGTCACCTAGTGCAG", "binding signal": "19700 fluorescence intensity (a.u.)"}, {"sequence": "CTTTGTAGACTGACAGTGATAGTATTGTACTGCTATACGTCGGAGTCACCTAGTGCAG", "binding signal": "9250 fluorescence intensity (a.u.)"}, {"sequence": "GATTAATTAGACTTAATAAATTTGTCTCACGGTTTACGGACGGAGTCACCTAGTGCAG", "binding signal": "40500 fluorescence intensity (a.u.)"}, {"sequence": "TTTATGATTATATTCGTAATGCTACATAATTTGATATGATCGGAGTCACCTAGTGCAG", "binding signal": "28100 fluorescence intensity (a.u.)"}, {"sequence": "TGCTAATGGACTTATTACTTTTGCTTGCTTTAATTTTGCCCGGAGTCACCTAGTGCAG", "binding signal": "14600 fluorescence intensity (a.u.)"}, {"sequence": "AATGATCTGATGGATGTTCTCTCACGTTCAAATCAGAGGCCGGAGTCACCTAGTGCAG", "binding signal": "8430 fluorescence intensity (a.u.)"}, {"sequence": "CAGGTGTGATTGAAGTGATGTACTCAACTTACACCCGGGCCGGAGTCACCTAGTGCAG", "binding signal": "54400 fluorescence intensity (a.u.)"}, {"sequence": "CTCAGATTTGATCAGTGGTAATTTCTCATGTAATCTCATTCGGAGTCACCTAGTGCAG", "binding signal": "10500 fluorescence intensity (a.u.)"}, {"sequence": "ATTTAATTTAATTTAATTGTTCCTCCTCTTCTTCTTCTCTCGGAGTCACCTAGTGCAG", "binding signal": "41000 fluorescence intensity (a.u.)"}, {"sequence": "CATCTAATTTAAATTTAAATGTTTTAAAAGATAGAGACGTCGGAGTCACCTAGTGCAG", "binding signal": "52400 fluorescence intensity (a.u.)"}, {"sequence": "TTTTAAACTAATACTTAATTAATCATATATTAATTAGGTACGGAGTCACCTAGTGCAG", "binding signal": "19200 fluorescence intensity (a.u.)"}, {"sequence": "CCATCTGCTGATAGATTTTCTATTGCCAAATCTTACACCTCGGAGTCACCTAGTGCAG", "binding signal": "5710 fluorescence intensity (a.u.)"}, {"sequence": "AAGCAATATAATTGTTTCTCTAATTAGGAGTTATACATGTCGGAGTCACCTAGTGCAG", "binding signal": "19000 fluorescence intensity (a.u.)"}]}]}
